# Screens from PubChem BioAssay.
# 697 NFkB inh = inhibitors of the PMA/ionomycin-induced NF-kB reporter in 697 B cells; 697 B-cell NF-kB luciferase reporter, 16 h; AID 435022; actives 0.33% (n = 330,000); inhibition, % at 4 µM; in the data active = inhibition above about 35%
# COUP-TFII inh = inhibitors of human COUP-TFII (NR2F2); P24468; HEK293T NGFI-A luciferase reporter, luminescence; inhibition, % at 8.6 µM; actives 0.7% (n = 370,000);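 active = inhibition above a per-plate cutoff, mean inhibition of test wells between control levels plus 3 SD, cut at about 38% in these data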;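 note: cells cotransfected with COUP-TFII expression vector driving the NGFI-A reporter; 0% = median of COUP-TF2 test wells and 100% = reporter-only cells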
# Target sequence (P24468 whole entry, looked up): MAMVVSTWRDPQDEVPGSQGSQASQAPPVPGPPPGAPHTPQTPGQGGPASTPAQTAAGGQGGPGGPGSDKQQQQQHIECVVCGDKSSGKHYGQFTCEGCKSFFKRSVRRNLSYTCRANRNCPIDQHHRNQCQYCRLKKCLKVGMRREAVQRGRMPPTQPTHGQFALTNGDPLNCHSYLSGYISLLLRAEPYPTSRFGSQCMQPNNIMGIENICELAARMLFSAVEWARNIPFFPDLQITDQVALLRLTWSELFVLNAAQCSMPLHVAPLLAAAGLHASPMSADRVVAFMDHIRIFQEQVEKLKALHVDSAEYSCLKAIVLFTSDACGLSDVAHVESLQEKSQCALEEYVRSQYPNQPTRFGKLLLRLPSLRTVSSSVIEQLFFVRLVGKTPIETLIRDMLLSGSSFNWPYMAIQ
# Jurkat NFkB inh = lowers PMA/ionomycin-induced NF-kB signal in Jurkat cells. PMA/ionomycin-induced NF-kB luciferase reporter, luminescence. inhibition, % at 4 µM. actives 0.53% (n = 330,000). AID 435003; in the data active = inhibition above about 50%
# Gli-Sufu antag = Gli-Sufu pathway antagonism; actives 0.74% (n = 340,000); Sufu-KO-LIGHT fibroblasts, Gli luciferase reporter luminescence; inhibition, % at 5 µM;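 active = inhibition above about 55%, limit read from the data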;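 note: 0% = DMSO-treated cells and 100% = wells with medium but no cells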
# TAG inh = inhibitors of triacylglycerol accumulation; inhibition, % at 12.5 µM; H9c2 cells, Nile Red lipid (TAG) fluorescence; cells loaded with 200 µM oleic acid; actives 0.66% (n = 230,000); AID 651582;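 active = pattern-corrected inhibition of lipid staining of at least 50% with the nuclear-stain viability signal not falling by more than 50%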;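 note: 0% = DMSO wells and 100% = triacsin C control wells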
# Cardio protect = modulators protecting cardiomyocytes from myocardial damage. H9c2 cardiomyocytes, H2O2 injury protection, ATPLite, 2 h. AID 588492. protection from H2O2 cell death, % at 20 µM. actives 0.63% (n = 360,000);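 active = compounds giving at least 50% protection of heart cells from peroxide-induced death in the single-dose screen, raw or plate-pattern-corrected value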;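 note: 0% = DMSO wells with peroxide and 100% = DMSO wells without peroxide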
# 697 NFkB conf = inhibitors of the PMA/ionomycin-induced NF-kB reporter in 697 B cells, retest; shares compounds with 697 NFkB inh; 697 B-cell NF-kB luciferase, 16 h; inhibition, % at 4 µM; actives 35% (n = 2,000); AID 449746; in the data active = inhibition mostly above about 28%, no sharp cut-off; inactive = mostly below about 22%
# Gli antag conf = Gli-SUFU antagonism confirmation, single concentration; actives 40% (n = 2,500); shares compounds with Gli-Sufu antag; AID 602428; Sufu-KO-LIGHT cells, Gli luciferase reporter, luminescence; inhibition, % at 5 µM;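 active = mean inhibition at 5 µM reaching about 45%, limit read from the data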;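 note: plate controls were DMSO-treated cells for no effect and wells lacking cells for full effect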
# SufuKO cytotox = counter-screen for Gli-SUFU antagonists: cytotoxicity; shares compounds with Gli-Sufu antag; actives 32% (n = 2,500); cytotoxicity, % at 5 µM; AID 651994; Sufu-KO-LIGHT cells cytotoxicity, ATP luminescence;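 active = mean cytotoxicity at 5 µM above about 25%, limit read from the data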;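 note: cells exposed to compound overnight for roughly 16 to 18 hours; plate controls were DMSO wells with cells for no effect and medium without cells for full effect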
# Wnt3a counter = Wnt3a reporter inhibition counter-screen | shares compounds with Gli-Sufu antag | Wnt-LIGHT cells, Wnt3a-driven luciferase reporter, luminescence | inhibition, % at 6.25 µM | actives 20% (n = 2,500) | AID 651995;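 active = mean inhibition above about 25%, limit read from the data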
# TAG conf = triacylglycerol accumulation inhibition, confirmation; shares compounds with TAG inh; H9c2 lipid accumulation, Nile Red fluorescence; cells loaded with 200 µM oleic acid; inhibition, % at 12.5 µM; actives 71% (n = 990); AID 651629;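 active = mean inhibition across replicates of 40% or more; inactive = mean inhibition below 40%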;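 note: plate controls were DMSO only wells for no effect and Triacsin C treated wells for full effect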
# Gal4-VP16 ctr = inhibits VP16 reporter, flagging COUP-TFII antagonist hits. shares compounds with COUP-TFII inh. HEK293 Gal4-VP16 luciferase reporter, luminescence. inhibition, % at 8.5 µM. actives 25% (n = 2,500). AID 687007; in the data active = inhibition above about 13%
# COUP-TFII conf = confirmation of human COUP-TFII (NR2F2) inhibitors | shares compounds with COUP-TFII inh | HEK293 NGFI-A luciferase reporter, luminescence | inhibition, % at 8.5 µM | actives 45% (n = 2,500);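 active = mean inhibition over three repeats above a set limit taken from the earlier primary screen, cut at about 38% in these data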;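 note: 100% = cells given the luciferase reporter alone without the COUP-TF2 vector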
# * hit, by the source's call; i = inactive; x = no result given. This is a sample that favours compounds with a hit; in the whole collection about 2.6% have one here.
SMILES,697 NFkB inh,COUP-TFII inh,Jurkat NFkB inh,Gli-Sufu antag,TAG inh,Cardio protect,697 NFkB conf,Gli antag conf,SufuKO cytotox,Wnt3a counter,others
Cc1[nH]c2ccccc2c1/C=N/Nc1nc(Nc2ccc(F)cc2)nc(N2CCOCC2)n1,48*,6,32,2,76*,8,60*,x,x,x,TAG conf=86*
COc1ccc(NC(=O)COC(=O)CCc2nc3ccccc3c(=O)[nH]2)cc1Cl,22,13,7,8,-3,33,x,x,x,x,
CC(=O)c1c(C)nc(Nc2nc3ccccc3s2)nc1C,-291,-30,-129,-65,8,-1,-206,x,x,x,
O=S(=O)(c1ccc2c(c1)C(=NO)c1cc(S(=O)(=O)N3CCCCC3)ccc1-2)N1CCCCC1,104*,7,25,95*,159,-4,-33,93*,71*,104*,
CC1(C)Oc2ccc(C(=O)NCCCN3CCCC3)cc2NC1=O,x,-14,x,x,x,x,x,x,x,x,
CCc1ccc(-c2nnn(CCC(=O)OC)n2)cc1,52*,57*,10,30,0,-1,64*,x,x,x,Gal4-VP16 ctr=60*;COUP-TFII conf=50*
Cc1noc(C)c1CSc1nc2[nH]ncc2c(=O)n1-c1ccccc1,55*,-95,39,32,64*,-4,55*,x,x,x,TAG conf=91*
CCOc1ccc(OCC(=O)NCc2n[nH]c(=O)c3ccccc23)cc1,9,-7,-18,4,-25,45,x,x,x,x,
COc1ccc(-c2n(Cc3ccccc3)c3ccccc3[n+]2Cc2ccccc2)cc1,41*,23,45,72*,-19,-10,33*,77*,33*,-24,
Cc1cc(-c2csc3nc[nH]c(=S)c23)cc(C)c1C,35*,-6,2,1,0,61*,-22,x,x,x,
O=C(Nc1nc2nc(-c3ccccc3)cc(-c3ccccc3)n2n1)c1ccco1,47*,-17,8,-4,64*,37,30*,x,x,x,TAG conf=31
N#CC1=C(N)Oc2cc(Nc3ccccc3)ccc2C1c1ccncc1 (stereo not drawn),37*,1,-9,0,57*,-2,41*,x,x,x,TAG conf=83*
Cc1ccoc1C(=O)Nc1ccc(CC(=O)O)cc1,66*,76*,38,31,x,-6,60*,x,x,x,Gal4-VP16 ctr=70*;COUP-TFII conf=66*
CC(C)(C)c1ccc(-c2noc(CCC(=O)NCc3ccco3)n2)cc1,96*,38*,-48,70*,1,-23,94*,x,x,x,Gal4-VP16 ctr=25*;COUP-TFII conf=57*
N=c1c2c(n(Cc3ccc(Cl)c(Cl)c3)c3c1CCC3)CCCC2,44*,64*,11,83*,-20,-29,29*,89*,19,36*,Gal4-VP16 ctr=16*;COUP-TFII conf=47*
COc1cccc(-c2nc(-c3ccc(C(=O)O)cc3)no2)c1,-351,-27,-21,-136,-3,-4,-413,x,x,x,
Cc1ccc(NC(=O)[C@H](Cc2c[nH]c3ccccc23)NC(=O)[C@@H]2Cc3ccccc3CN2)c(C)c1,i,-86,-48,-3,x,7,-5,x,x,x,
CC(C)(C)OC(=O)CNC(=O)c1[nH]cnc1C(=O)NC1CCN(C(=O)OC(C)(C)C)CC1,14,-15,10,3,x,x,x,x,x,x,
CC1=CC(C)(C)N=C(Nc2nc(C)c3cc(C)cc(C)c3n2)N1,-10,18,12,50,10,-18,x,26,16,-68,
O=C(OCc1cn(Cc2ccc(F)c(F)c2)nn1)N1CCOCC1,x,8,x,x,x,x,x,x,x,x,
Cc1ccc2nc(-c3ccccc3N)[nH]c2c1,-265,-21,-149,-69,-1,-19,-196,x,x,x,
CNC(=O)CSc1nc2nn(-c3ccccc3)c(=O)c-2c2n1CCCCC2,35*,x,-1,56*,x,1,38*,23,6,-28,
O=C1CN(C(=O)c2ccccc2)C(c2ccccc2)c2cc(F)ccc2N1 (stereo not drawn),10,3,-22,2,x,-6,x,x,x,x,
O=C(c1ccncc1)N1CCN(c2cc(-c3ccccc3)nc3cc(-c4cccc(Cl)c4)nn23)CC1,x,12,x,x,50,30,x,x,x,x,
CCCC1CCC2(CC1)CCC2OC(=S)Nc1cccc(Cl)c1 (stereo not drawn),x,9,x,x,x,x,x,x,x,x,
SMILES,697 NFkB inh,COUP-TFII inh,Jurkat NFkB inh,Gli-Sufu antag,TAG inh,Cardio protect,697 NFkB conf,Gli antag conf,SufuKO cytotox,Wnt3a counter,others
Cc1ccc(C(C)C)c(OCc2ccc(C(=O)N/N=C/c3ccc(O)c(O)c3)cc2)c1,-276,44*,31,67*,x,97*,-38,49*,29*,93*,Gal4-VP16 ctr=19*;COUP-TFII conf=6
Cc1nn(C(C)(C)C)c(C)c1/C=N/OC(=O)Nc1ccc(Cl)c(Cl)c1,52*,69*,11,88*,-17,-11,69*,89*,-8,103*,Gal4-VP16 ctr=49*;COUP-TFII conf=84*
COC(CNC(=O)[C@H](Cc1ccccc1)NCC(=O)NC1CCCCC1)OC,x,-1,x,x,x,x,x,x,x,x,
CCN(CC)c1ccc2cc(-c3nc4ccccc4[nH]3)c(=O)oc2c1,-303,x,-149,-58,x,-22,-375,x,x,x,
CCOC(=O)c1ccc2nc(NC(=O)c3ccco3)sc2c1,-302,-23,-90,-94,-35,-14,-273,x,x,x,
CCC(C)(C)c1ccc(OCCCC[n+]2ccccc2)c(C(C)(C)CC)c1,78*,54*,45,x,52*,-11,34*,x,x,x,Gal4-VP16 ctr=7;COUP-TFII conf=16
CC(C)OCCCNC(=O)c1c(N)n(/N=C/c2ccccn2)c2nc3ccccc3nc12,44*,-1,39,12,45,18,37*,x,x,x,
COCc1ccc(C(=O)N2CCC(CCC(=O)Nc3cccc(C)c3)CC2)s1,39*,40*,19,9,x,2,17,x,x,x,Gal4-VP16 ctr=30*;COUP-TFII conf=14
CCN(CC(=O)Nc1c(F)cccc1F)C(=O)c1cc(S(=O)(=O)N(CC)CC)ccc1N1CCCCC1,66*,19,5,52,0,4,49*,42,6,19,
